Bioassay records from PubChem BioAssay.
Shown are actives, neighbours in structure and some others; about 8.3% of the full set was active somewhere.
MCF10A rereplic = induces DNA re-replication in MCF 10a normal breast cells | MCF 10A DNA re-replication, Hoechst nuclear intensity, 48 h | 350,000 tested, 2.9% active | Potency, µM (series often up to 46.1 µM), inactives show at the highest dose activity, positive = re-replication, usual class: activators | AID 624296; note: potency is the fitted concentration of half-maximal effect; % of control where 0% means no effect; nearly all actives have a fitted effect of over 50% in size
RORgamma inh = inhibitors of mouse ROR gamma transcriptional activity. Potency, µM (top dose mostly 53.6 µM), for inactives: at the highest dose activity change, negative = inhibition, most hits filed as inhibitors. P51450. Drosophila S2 Gal4-RORgamma UAS-luciferase reporter, 20 h. 310,000 tested, 5.4% active; note: potency is the fitted concentration of half-maximal effect; % is set by controls: 0 for no effect and ±100 for the full control effect; nearly all actives have a fitted effect of over 60% in size
Target sequence (P51450 whole entry, looked up, the tested form may be a part): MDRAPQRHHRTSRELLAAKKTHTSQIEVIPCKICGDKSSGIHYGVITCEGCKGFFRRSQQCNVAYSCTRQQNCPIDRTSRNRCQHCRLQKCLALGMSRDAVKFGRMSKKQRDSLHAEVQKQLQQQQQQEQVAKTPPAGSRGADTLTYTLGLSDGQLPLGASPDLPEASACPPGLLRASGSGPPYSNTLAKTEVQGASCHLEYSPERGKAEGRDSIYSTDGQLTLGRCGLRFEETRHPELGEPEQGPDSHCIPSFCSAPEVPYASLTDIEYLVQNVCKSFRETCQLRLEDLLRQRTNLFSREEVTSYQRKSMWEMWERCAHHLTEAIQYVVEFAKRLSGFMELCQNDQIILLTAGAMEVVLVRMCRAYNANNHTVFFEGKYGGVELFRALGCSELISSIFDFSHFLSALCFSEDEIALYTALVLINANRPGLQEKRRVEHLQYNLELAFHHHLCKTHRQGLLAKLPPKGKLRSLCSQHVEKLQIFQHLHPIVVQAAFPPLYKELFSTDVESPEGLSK
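Drosophila Schneider cells stably carrying a metallothionein-driven Gal4 DBD–ROR gamma fusion and a UAS-Photinus luciferase reporter were exposed to compound for 1 hr, then induced with copper sulfate (700 uM final) for 20 hr at ambient temperature before luminescence reading.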
BCR signal inh = inhibitors of chronic active B-cell receptor signaling. ABC-DLBCL IkBa-CBG/CBR reporter, luminescence ratio, 4 h. Potency, µM (titrated, usually from 46.1 µM), inactives show at the highest dose activity change, negative = inhibition, most hits filed as inhibitors. 340,000 tested, 0.05% active; active = well fitted inhibition curve with a large enough effect in the signal ratio, with a control signal flat, not every such curve was filed as active; inconclusive = small, poorly fitted or top-dose-only effect, or effect the other way, or a change in a side signal; the % refers to the signal ratio;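 note: potency is the fitted concentration of half-maximal effect; plate controls were basal doxycycline-induced cells for no effect and cells given 10 µM MG132 for full effect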
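Compounds up to 46 uM were incubated four hours with TMD8 cells whose green CBG68 luciferase is fused to IkappaBalpha; red CBR luminescence normalised the signal, and concentration-effect curves were fitted to fusion, red and ratio data.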
SW480 rereplic = inducers of DNA re-replication in SW480 colon cancer cells | Potency, µM (highest dose often 46.1 µM), for the others: at the highest dose re-replication activation, most hits filed as activators | AID 624297 | 340,000 tested, 1.8% active | SW480 DNA re-replication, Hoechst DNA content imaging, 48 h; note: potency is the fitted concentration of half-maximal effect; % of control where 0% means no effect; nearly all actives have a fitted effect of over 55% in size
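DNA re-replication was detected as more nuclei of elevated Hoechst intensity after 48 hr exposure to compound (23 nL pinned per well of 250 cells).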
Giardia kill = kills Giardia lamblia | Giardia lamblia trophozoite viability | activity change, % at 7.66 µM, hits read low | 340,000 tested, 0.15% active | AID 540267; in the data active = activity change below about -80%; inconclusive = between about -30% and that limit;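 note: parasites exposed to compound for two days anaerobically before the ATP read; % is set by controls: 0 for no effect and ±100 for the full control effect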
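Anaerobic 48 hrs incubation at 37 deg C of 100 trophozoites/well with test compounds; ATPLite 1-Step luminescence, 15-30 min RT, reports cellular ATP as viability.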
VP16 counter = Gal4-VP16 reporter inhibition counter-screen | Drosophila S2 Gal4-VP16 UAS-luciferase, luminescence, 20 h | Potency, µM (titrated, usually from 53.6 µM), for the others: at the top dose activity, negative = inhibition, actives largely listed as inhibitors | 310,000 tested, 3.5% active | AID 2546;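 note: Gal4-VP16 expression switched on by copper sulfate through the metallothionein promoter; potency is the fitted concentration of half-maximal effect; % is set by controls: 0 for no effect and ±100 for the full control effect; nearly all actives have a fitted effect of over 50% in size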
Active calls of the source: *; u = inconclusive; x = no result given; [ ] = another dose, or the depositor's remark. Unless noted, calls come from the whole dose curve; as a rule, active = well fitted curve in the direction sought with a large enough effect; inconclusive = small, poorly fitted or top-dose-only effect, or another doubt; inactive = no such curve, though single readings can be large; an effect the other way counts as inactive or inconclusive.

SMILES | MCF10A rereplic | RORgamma inh | BCR signal inh | SW480 rereplic | Giardia kill | VP16 counter
CN(CC(=O)Nc1ccccc1Cl)C(=O)COC(=O)/C=C/c1cccc(C(F)(F)F)c1 | 1% | x | 0% | 0% | 24 | x
CC(=O)Nc1ccc(S(=O)(=O)NC2=C(N3CCN(c4ccc(F)cc4)CC3)C(=O)c3ccccc3C2=O)cc1 | 16µM* | -40% | 7% | 16µM* | 12 | -10%
O=C(NCCCN1CCOCC1)c1ccc2c(c1)N(Cc1c(F)cccc1Cl)C(=O)c1ccccc1S2 | u | u | u | 17% | 32 | -12%
COc1cccc(NC(=O)c2nc(SC)ncc2Cl)c1 | 7% | 40% | -23% | -2% | -4 | 16%
O=C(NC(=S)Nc1ccc(S(=O)(=O)N2CCCCCC2)cc1)c1cccs1 | 20% | 2.8µM* | 0% | 0% | -1 | 6.3µM*
Cc1cc(C)n(CCC(=O)N/N=C/c2ccccc2O)n1 | 6% | 1.3µM* | 0% | 30% | 0 | 1.3µM*
COCCNC(=S)N/N=C/c1ccc(OCc2ccc(C(=O)OC)cc2)c(OC)c1 | 20% | 2.2µM* | -1% | 2% | 19 | 7.1µM*
CCOc1ccccc1C1C(C(=O)OC)=C(N)OC2=C1C(=O)CCC2 (centres undefined) | -3% | -15% | 8% | 2% | -1 | -1%
COC(=O)c1ccccc1C(=O)N1CC(O)CO1 (centres undefined) | 0% | 1% | 1% | 1% | -2 | -4%
COc1ccc(/C=C/C(=O)N2CCN(c3ccccn3)CC2)cc1 | -40% | -16% | -3% | -8% | -20 | -12%
CC(C)(C)OC(=O)N(c1cccc2cccnc12)S(=O)(=O)c1ccccc1Br | x | x | x | x | 3 | x
COc1cc(O)c2c(c1)C(=O)c1cc(C)cc(O)c1C2=O | x | -16% | x | x | x | 6%
Cc1ccc(-c2c(C(=O)N/N=C/c3cccc(Cl)c3)nnn2-c2nonc2N)cc1 | -1% | -19% | u | -10% | -11 | -4%
COc1cc(NC(=O)COc2ccc(Cl)cc2)ccc1NC(=O)C(C)C | -15% | -11% | 1% | 30% | -21 | -4%
Cc1cc(C(C)(C)CC(C)(C)C)ccc1OCCOCC[N+](C)(C)Cc1ccccc1 | u | u | u | -63% | 3 | 18µM*
CCCOc1ccc(Br)cc1CSC(=N)N | 7% | u | u | -13% | -20 | 13µM*
N#C/C(=C\c1cc([N+](=O)[O-])ccc1Cl)C(N)=O | 21µM* | -40% | u | 8.2µM* | 2 | -8%
CC(C)c1ccc(NC(=O)CCc2ccccc2)cc1 | 8.2µM* | u | -14% | u | -7 | 8%
O=C(CN1CCN(C(=O)CCC(=O)N2CCC(c3ccccc3)=N2)CC1)Nc1ccc(F)cc1 | 1% | x | -4% | u | -13 | x
CCOC(=O)c1c(C)[nH]c(C2=NNC(=Nc3ccccc3)SC2)c1C | u | u | 23% | 72% | -8 | 11µM*
Cc1ccccc1NC(=O)Cn1nc(C)c2ccccc2c1=O | -3% | 2% | u | u | 7 | 1%
O=c1c2c(nc3c(-c4ccc(Cl)cc4)c[nH]n13)CCC2 | 30% | 5µM* | u | u | -20 | u
CC(C)CCNC(=O)CN1C(=O)CSc2ccc(S(=O)(=O)N3CCC(C)CC3)cc21 | x | x | -2% | x | x | x
CCOc1ccc(/C=C/C(O)=C2/C(=O)NC3(C)CC2c2ccccc2O3)cc1OC (centres undefined) | 8.2µM* | -37% | u | 9.2µM* | 4 | u
Cc1ccc(Cl)cc1Nc1nc(-c2sc(NC(=O)c3ccco3)nc2C)cs1 | 21µM* | 6% | u | 9% | 7 | -5%
Cc1ccc([N+](=O)[O-])cc1NC(=O)CCc1ccccc1 | 0% | 5% | -10% | 3% | -24 | -12%
c1ccc(N2N=C(c3cccs3)CC2c2ccco2)cc1 (centres undefined) | 8.2µM* | 12% | 16% | 8.2µM* | -12 | 9%
CCNC(=S)NNC(=O)c1cc(C)on1 | 12% | 18µM* | -6% | -5% | -6 | -10%
